Consider 66 compounds from PubChem BioAssay AID620 (Sanford-Burnham Center for Chemical Genomics, 2007).

Out of some 87,000 compounds screened, about 360 (0.41%) were called active. The full list was thinned out, with actives kept by preference. A number with no mark means an inactive call. No stated cut-off is given here; in the data, active means cytotoxicity above about 50%; inactive means the rest.

A short description of the experiment: cytotoxicity in HT1080 fibrosarcoma cells, cell-based, fluorescence readout (AID 620).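 Further: cells exposed to compound overnight then 4 h with Alamar Blue; 0% = vehicle DMSO and 100% = killing control.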 To be noted: HT1080 viability, at 10 µM, active compounds read high.
As to `COC(=O)c1c(C)oc2c1cc(NS(=O)(=O)c1cccs1)c1ccccc12`, the cytotoxicity is 0.6%. With `COc1ccc(-c2noc(CN3CCCCC3)n2)cc1OC`, the cytotoxicity was 11.9%. The figure for `CN(C)c1ccc(C(=O)C(O)c2ccccc2)cc1` (stereo unspecified) is -14%; for `O=C(N/N=C/C(Br)=C/c1ccccc1)c1n[nH]c2c1CCC2` it is 66.4% (active). The figure for `COc1ccc(Nc2cc(C)nc(N3CCOCC3)n2)cc1` is 21.5%; for `COc1cc(C)c(Cl)cc1S(=O)(=O)n1cnc(C)c1` it is -1.4%; for `COc1ccc(CCNC(=O)CSc2nnnn2-c2ccccc2OC)cc1OC` it is 1%.

`COc1ccc(C(N)=O)cc1N`: the cytotoxicity was 2.5%. Consider `CN1CC[n+]2c(CN3C(=O)c4ccccc4C3=O)csc21`, for which the cytotoxicity was 15.5%. With `CC1=CC(C)(C)N(S(=O)(=O)c2ccc(C)cc2)c2ccc(C)cc21` the figure was 64.1% (active); with `COc1cc(C#N)ccc1OCC(=O)c1ccc2c(c1)OCCO2`, -5.9%. With `CCOC(=O)N1CCN(S(=O)(=O)c2ccc(OCC)c(C)c2)CC1` the figure was 4.4%; with `COc1ccc(-n2nnnc2SCC(=O)NCCc2ccc(OC)c(OC)c2)cc1`, -21.1%; with `O=C(CSc1nnc(COc2ccc(Cl)cc2)o1)N1CCN(c2ccccc2)CC1`, 1.3%. With `COc1ccccc1NC1=NC(c2ccc(Cl)cc2)N=C(N)N1` (stereo unspecified) the figure was 60.5% (active).

For `COc1ccc(C(=O)C(CN2CCOCC2)c2ccccc2)cc1F` (stereo unspecified), the cytotoxicity is 25.3%. The figure for `COC(=O)[C@@H]1C[C@@H]2CC[C@@H](O)C[C@@H]2N1Cc1ccc(Cl)cc1` is 4.3%. For `Cc1nc2ccc(C(=O)c3ccccc3)cc2[nH]1`, the cytotoxicity is -6.6%. In the case of `CCOc1ccccc1N1CC(O)=C(c2nc3ccccc3s2)C1=N`, the cytotoxicity is 68.7% (active). For `COc1ccc(C2=NOC(C(=O)NCc3ccco3)C2)cc1` (stereo unspecified), the cytotoxicity is 6%. The figure for `COc1ccccc1-n1cnc2cc(NCc3ccco3)ccc21` is 59.5% (active); for `Cc1ccc2cc3c(N)c(C(=O)N4CCOCC4)sc3nc2c1` it is 3.2%. As for `Cc1ccccc1NS(=O)(=O)c1ccc(N2CCCC2=O)cc1`, the cytotoxicity was 56.7% (active). `COc1ccc(-c2n[nH]c(C)c2-c2ccc(Cl)cc2)c(O)c1`: the cytotoxicity was -10.8%.

Regarding `COc1cc(-c2noc(CCCC(=O)NCc3ccccc3)n2)cc(OC)c1OC`, the cytotoxicity was 6.8%. The figure for `Cc1ccccc1NS(=O)(=O)c1ccc(F)cc1` is 6.2%; for `COc1ccc(S(=O)(=O)Nc2ccc(N(C)C(C)=O)cc2)cc1` it is 4.3%; for `COc1ccc(OC)c(C2=Nn3c(nnc3-c3cc(OC)c(OC)c(OC)c3)SC2)c1` it is 64.1% (active). As to `Cc1[nH]c(=O)[nH]c(=O)c1S(=O)(=O)N1c2ccc(F)cc2CCC1C` (stereo unspecified), the cytotoxicity is -0.4%. The figure for `CC(=O)NC1=NN(C(C)=O)C2(CCCCC2)S1` is 0.7%; for `N#Cc1cn(CCCOc2ccccc2)c2ccccc12` it is 24.2%; for `COc1ccc(S(=O)(=O)N2N=C(C)Oc3ccccc3C2=O)cc1` it is 60.3% (active). `Cc1ccc(CN2CCN(C(=O)CCN3C(=O)c4ccccc4C3=O)CC2)cc1`: the cytotoxicity is 6.3%. With `CC(C)=CCC/C(C)=C/CC(C)(C)CNCCN1CCNCC1` the figure was 56.1% (active). The figure for `Cc1ccc(C)c(NC2=NC3(CCCCC3)N=C(N)N2)c1` is 4.3%.

Regarding `CCOc1cc(-c2noc(-c3ccncc3)n2)cc(Br)c1OC`, the cytotoxicity is -6.4%. With `CC1(C)CC(=O)C=C(NCCN2CCN(C(=O)Nc3ccc(Cl)cc3)CC2)C1` the figure was -6.1%; with `CCc1ccc(NC(=O)c2ccccc2NC(=O)C2CCCO2)cc1` (stereo unspecified), -5.7%. With `CCN(CC)c1ccc(-c2nn3c(-c4n[nH]c5c4CCC5)nnc3s2)cc1` the figure was 55.1% (active); with `CCOC(=O)C1=C(N)n2c(s/c(=C/c3ccccc3)c2=O)=C(C(=O)OCC)C1c1ccccc1` (stereo unspecified), -1.6%. With `CN(C)S(=O)(=O)c1ccc(S(=O)(=O)N(Cc2ccco2)Cc2ccccc2Cl)cc1` the figure was -1.9%; with `Nc1ccc(C(=O)N2CCCC2)cc1`, 13%. With `c1ccc(-c2nnc(-c3ccccn3)nc2NC2CCCCC2)cc1`, the cytotoxicity is 50.7% (active). With `COC(=O)c1ccc(C)c(NS(=O)(=O)c2ccc3c(c2)OCCO3)c1` the figure was 51.6% (active). The figure for `CC(C)C[C@H](NC(=O)N1CCN(c2ccccc2)CC1)C(=O)O` is 6.2%. The figure for `CCCCNC(=O)c1cc2c(=O)n3cccc(C)c3nc2n(Cc2ccccc2)c1=N` is 19.2%. Consider `COc1ccc(Cl)cc1N(CC(=O)Nc1ccccc1C(=O)NCc1ccco1)S(C)(=O)=O`, for which the cytotoxicity is 4.2%. `COC(=O)Nc1cc(C)nc2ccccc12`: the cytotoxicity was -9.1%. For the compound `CC(C)(C)C1(c2ccccc2)NC(=O)N(CC(=O)N2CCOCC2)C1=O` (stereo unspecified), the cytotoxicity is 2.6%.

`COc1cc(OC)cc(C(=O)Nc2nc3ccccc3[nH]2)c1`: the cytotoxicity was -1.1%. The figure for `CCOc1ccc(N(CC(=O)Nc2ccccc2C)S(=O)(=O)c2c(C)noc2C)cc1` is 54.9% (active). With `Cc1ccc(S(=O)(=O)Nc2ccnc3ccccc23)cc1` the figure was 5.4%. With `Cc1csc(NC(=O)c2cc3c(s2)CCC3)n1` the figure was 20.8%; with `CC(=O)N1[C@H](Cc2ccccc2)C=C[C@]1(C)C(=O)O`, 6.6%; with `CC(SC(=S)N1CCOCC1)C(=O)O` (stereo unspecified), 7.1%. `Cc1cc2c(N)cccc2nn1`: the cytotoxicity is -9.9%. With `CCCS(=O)(=O)C(=C(Nc1ccc(OC)cc1)Nc1ccc(OC)cc1)S(=O)(=O)CCC` the figure was 7.4%; with `O=C(Cn1cnc2ccccc2c1=O)OCC(=O)c1ccc2c(c1)OCCO2`, -7.6%; with `COc1cc(C2C(C#N)=C(C)NC3=C2C(=O)CC(C)(C)C3)cc(OC)c1O` (stereo unspecified), -2.1%.

`COc1ccccc1NC(=O)N(Cc1ccco1)Cc1cc2cccc(C)c2[nH]c1=O`: the cytotoxicity was -8%. `CCOc1ccc2nc(SCC)[nH]c2c1`: the cytotoxicity was 15.4%. With `CC(C)N=C(NC#N)SCc1ccccc1` the figure was 0.9%; with `COC(=O)C(C(C)=O)C1=C/C(=N\S(=O)(=O)c2ccc(C)cc2)c2ccccc2C1=O` (stereo unspecified), -13%; with `CCCC(=O)c1c(NC(C)C)cc(C)oc1=O`, -2.5%. With `COc1ccc(-c2cc(N)n(S(=O)(=O)c3c(F)c(F)c(F)c(F)c3F)n2)cc1OC` the figure was 59.5% (active); with `Cc1nc2ccccc2n1-c1nc(-c2ccco2)cc(C(F)(F)F)n1`, 65.2% (active).
